Measured values from PubChem BioAssay (NCATS).
Inconclusive results are not listed. Calls of active or inactive are those of the source. Calls come from the whole dose curve; as a rule, active = well fitted curve in the direction sought with a large enough effect; inconclusive = small, poorly fitted or top-dose-only effect, or another doubt; inactive = no such curve, though single readings can be large; an effect the other way counts as inactive or inconclusive.

Key:
NIH3T3 = experiment: qHTS assay to identify novel small-molecules to repurpose for Merkel cell carcinoma treatment (AID 1296009); conditions: MCC and control cell lines, CellTiter-Glo viability, 72 h; at 44.8 µM (top of the series) unless noted; note: nearly all actives have a fitted effect of over 60% in size
In short: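 Cells were incubated with compound for 72 hr at 37 degree celsius before CellTiter-Glo addition. Luminescence was normalized with no-cell wells as full cytotoxicity and DMSO as baseline.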

C33A = experiment: Primary qHTS to identify gynecologic anti-cancer compounds using libraries of approved drugs and bioactive compounds (AID 1345084); conditions: Gynecologic cancer cell panel viability, ATPlite luminescence, 48 h; series mostly up to 57.5 µM; note: % is set by controls: 0 for no effect and ±100 for the full control effect; nearly all actives have a fitted effect of over 55% in size
In short: (§1)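 Cells, 1,000 per well, were allowed to settle for 16 h at 37 C before compound addition. Five concentrations were tested for 48 h, and viability was read by ATPlite luminescence after 15 min at room temperature.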

CAOV3 = experiment: as above; conditions: Gynecologic cancer cell panel viability, ATPlite luminescence, 48 h; series mostly up to 57.5 µM
In short: as §1

CASKI = experiment: as above; conditions: Gynecologic cancer cell panel viability, ATPlite luminescence, 48 h; series mostly up to 57.5 µM
In short: as §1

Es-2 = experiment: as above; conditions: Gynecologic cancer cell panel viability, ATPlite luminescence, 48 h; series mostly up to 57.5 µM
In short: as §1

HeLa = experiment: as above; conditions: Gynecologic cancer cell panel viability, ATPlite luminescence, 48 h; series mostly up to 57.5 µM
In short: as §1

Hek293T = experiment: as above; conditions: Gynecologic cancer cell panel viability, ATPlite luminescence, 48 h, control line for the selectivity index; series mostly up to 57.5 µM
In short: as §1

JEG-3 = experiment: as above; conditions: Gynecologic cancer cell panel viability, ATPlite luminescence, 48 h; series mostly up to 57.5 µM
In short: as §1

OV90 = experiment: as above; conditions: Gynecologic cancer cell panel viability, ATPlite luminescence, 48 h; series mostly up to 57.5 µM
In short: as §1

PA-1 = experiment: as above; conditions: Gynecologic cancer cell panel viability, ATPlite luminescence, 48 h; series mostly up to 57.5 µM
In short: as §1

SKOV3 = experiment: as above; conditions: Gynecologic cancer cell panel viability, ATPlite luminescence, 48 h; series mostly up to 57.5 µM
In short: as §1

Tov-21-G = experiment: as above; conditions: Gynecologic cancer cell panel viability, ATPlite luminescence, 48 h; series mostly up to 57.5 µM
In short: as §1

Tov112D = experiment: as above; conditions: Gynecologic cancer cell panel viability, ATPlite luminescence, 48 h; series mostly up to 57.5 µM
In short: as §1

O=C(Nc1cc(-c2ccccc2)nn1-c1ccccc1F)c1ccc([N+](=O)[O-])cc1
inactive: outcome (NIH3T3) | Potency (C33A) | Potency (CAOV3) | outcome (CASKI) | Potency (Es-2) | Potency (HeLa) | Potency (Hek293T) | Potency (JEG-3) | Potency (OV90) | Potency (PA-1) | Potency (SKOV3) | Potency (Tov-21-G) | Potency (Tov112D)

CC(C)=CCC[C@](C)(O[C@@H]1O[C@H](CO[C@@H]2OC[C@H](O)[C@H](O)[C@H]2O)[C@@H](O)[C@H](O)[C@H]1O)[C@H]1CC[C@]2(C)[C@@H]1[C@H](O)C[C@@H]1[C@@]3(C)CC[C@H](O[C@@H]4O[C@H](CO)[C@@H](O)[C@H](O)[C@H]4O[C@@H]4O[C@H](CO)[C@@H](O)[C@H](O)[C@H]4O)C(C)(C)[C@@H]3CC[C@]12C
inactive: outcome (NIH3T3) inactive [at 17.4 µM] | Potency (C33A) | Potency (CAOV3) | outcome (CASKI) | Potency (Es-2) | Potency (HeLa) | Potency (Hek293T) | Potency (JEG-3) | Potency (OV90) | Potency (PA-1) | Potency (SKOV3) | Potency (Tov-21-G) | Potency (Tov112D)

CC1(C)CCC2(C(=O)O)CCC3(C)C(=CCC4C5(C)CCC(O)C(C)(CO)C5C(O)CC43C)C2C1 (stereo unspecified)
inactive: outcome (NIH3T3) inactive [at 17.4 µM] | Potency (C33A) | Potency (CAOV3) | outcome (CASKI) | Potency (Es-2) | Potency (HeLa) | Potency (Hek293T) | Potency (JEG-3) | Potency (OV90) | Potency (PA-1) | Potency (SKOV3) | Potency (Tov-21-G) | Potency (Tov112D)

CC(C)C(NC(=O)c1ccc(O)cc1)C(=O)N1CCCC1C(=O)Nc1c(O)cccc1C(=O)O (stereo unspecified)
inactive: outcome (NIH3T3) inactive [at 17.4 µM] | Potency (C33A) | Potency (CAOV3) | outcome (CASKI) | Potency (Es-2) | Potency (HeLa) | Potency (Hek293T) | Potency (JEG-3) | Potency (OV90) | Potency (PA-1) | Potency (SKOV3) | Potency (Tov-21-G) | Potency (Tov112D)

CC[C@H](C)[C@H](NC(=O)[C@H](Cc1ccc(O)cc1)NC(=O)[C@@H](N)C(C)C)C(=O)N[C@@H](Cc1cnc[nH]1)C(=O)N1CCC[C@H]1C(=O)N[C@@H](Cc1ccccc1)C(=O)O
inactive: outcome (NIH3T3) inactive [at 4.96 µM] | activity change, negative = cytotoxicity (C33A) 19.1% [at 6.55 µM] | activity change, negative = cytotoxicity (CAOV3) 20.7% [at 6.55 µM] | activity change, negative = cytotoxicity (CASKI) -0.165% [at 6.55 µM] | activity change, negative = cytotoxicity (Es-2) 0.0528% [at 6.55 µM] | activity change, negative = cytotoxicity (HeLa) 25.4% [at 6.55 µM] | activity change, negative = cytotoxicity (Hek293T) 1.27% [at 6.55 µM] | activity change, negative = cytotoxicity (JEG-3) 1.86% [at 6.55 µM] | activity change, negative = cytotoxicity (OV90) -1.9% [at 6.55 µM] | activity change, negative = cytotoxicity (PA-1) 4.28% [at 6.55 µM] | activity change, negative = cytotoxicity (SKOV3) 16.8% [at 6.55 µM] | activity change, negative = cytotoxicity (Tov-21-G) 1.06% [at 6.55 µM] | activity change, negative = cytotoxicity (Tov112D) 12.4% [at 6.55 µM]

Nc1ncnc2c1C(=O)N(c1ccc(C3CCC(CC(=O)O)CC3)cc1)CCO2 (stereo unspecified)
inactive: outcome (NIH3T3) | Potency (C33A) | Potency (CAOV3) | outcome (CASKI) | Potency (Es-2) | Potency (HeLa) | Potency (Hek293T) | Potency (JEG-3) | Potency (OV90) | Potency (PA-1) | Potency (SKOV3) | Potency (Tov-21-G) | Potency (Tov112D)

CC1=CC(=O)[C@]2(O[C@@H]3O[C@@H](C)[C@H](O)[C@@H](O)[C@H]3O)C=CO[C@@H](O[C@@H]3O[C@H](CO)[C@@H](O)[C@H](O)[C@H]3O)[C@H]12
inactive: outcome (NIH3T3) inactive [at 17.4 µM] | Potency (C33A) | Potency (CAOV3) | outcome (CASKI) | Potency (Es-2) | Potency (HeLa) | Potency (Hek293T) | Potency (JEG-3) | Potency (OV90) | Potency (PA-1) | Potency (SKOV3) | Potency (Tov-21-G) | Potency (Tov112D)

CC(C)C1NC(=O)C(CC2(O)c3ccccc3N3C(=O)C(Cc4ccccc4)NC32)NC1=O (stereo unspecified)
inactive: outcome (NIH3T3) inactive [at 17.4 µM] | Potency (C33A) | Potency (CAOV3) | outcome (CASKI) | Potency (Es-2) | Potency (HeLa) | Potency (Hek293T) | Potency (JEG-3) | Potency (OV90) | Potency (PA-1) | Potency (SKOV3) | Potency (Tov-21-G) | Potency (Tov112D)

CC1(C)O[C@H]2CC(=O)OC[C@@]23C1=C(O)C(=O)[C@]1(C)C3CC[C@@]2(C)[C@H](c3ccoc3)OC(=O)[C@H]3O[C@]321 (stereo partly specified)
inactive: outcome (NIH3T3) inactive [at 17.4 µM] | Potency (C33A) | Potency (CAOV3) | outcome (CASKI) | Potency (Es-2) | Potency (HeLa) | Potency (Hek293T) | Potency (JEG-3) | Potency (OV90) | Potency (PA-1) | Potency (SKOV3) | Potency (Tov-21-G) | Potency (Tov112D)

CC(=O)OCC(Cc1ccccc1)NC(=O)C(Cc1ccccc1)NC(=O)c1ccccc1 (stereo unspecified)
inactive: outcome (NIH3T3) inactive [at 17.4 µM] | Potency (C33A) | Potency (CAOV3) | outcome (CASKI) | Potency (Es-2) | Potency (HeLa) | Potency (Hek293T) | Potency (JEG-3) | Potency (OV90) | Potency (PA-1) | Potency (SKOV3) | Potency (Tov-21-G) | Potency (Tov112D)

CCC1(O)CC2c3cc(OC)c(OC)cc3CCN2CC1CC(C)C (stereo unspecified)
inactive: outcome (NIH3T3) | Potency (C33A) | Potency (CAOV3) | outcome (CASKI) | Potency (Es-2) | Potency (HeLa) | Potency (Hek293T) | Potency (JEG-3) | Potency (OV90) | Potency (PA-1) | Potency (SKOV3) | Potency (Tov-21-G) | Potency (Tov112D)

O=C(/C=C/c1ccc(O)c(O)c1)O[C@@H]1[C@@H](O)[C@H](OC2CCCCC2O)O[C@H](CO)[C@H]1O (stereo partly specified)
inactive: outcome (NIH3T3) inactive [at 17.4 µM] | Potency (C33A) | Potency (CAOV3) | outcome (CASKI) | Potency (Es-2) | Potency (HeLa) | Potency (Hek293T) | Potency (JEG-3) | Potency (OV90) | Potency (PA-1) | Potency (SKOV3) | Potency (Tov-21-G) | Potency (Tov112D)
